Molecules are shown by their SMILES. About 1,900 (0.58%) of roughly 330,000 compounds were called active. Another 4% or so got no clear call; they are omitted. These entries were drawn from the full list. Entries with a potency or affinity are not part of this list. Values without a mark were called inactive. No stated cut-off is given here; in the data, inconclusive means inhibition above about 70% without an active follow-up result; inactive means below that.

This experiment in a line: M. tuberculosis growth inhibition, HTS (AID 449762).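 Further: bacterial growth assessed after seven days of incubation.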 The settings on record: M. tuberculosis H37Rv growth inhibition, 7H9 media; at 25 µM; active compounds read high.
Regarding `N#CCNc1ccc([N+](=O)[O-])cc1C#N`, the inhibition is 2.63%.
The figure for `COc1cc2c(cc1OC)C(C)N(C(=O)c1cc3c(s1)-c1c(C)cccc1OC3)CC2` (stereo unspecified) is 60.6%.
For `Cc1ccc(C(=O)N/C(=C/c2ccco2)C(=O)O)cc1` the value was 0.79%; for `Cc1ccc(C(=O)N/C(=C\c2cccc([N+](=O)[O-])c2)C(=O)OCN2C(=O)c3ccccc3C2=O)cc1`, 9.25%.
The figure for `CS/C(=C\[N+](=O)[O-])Nc1ccc(Cl)cc1` is 55.3%; for `NN/C(=C\[N+](=O)[O-])Nc1ccccc1` it is 69.9%; for `CC(Sc1nnc(-c2cccs2)n1-c1ccccc1)C(=O)NCc1ccc2c(c1)OCO2` (stereo unspecified) it is -16.1%.
With `CCCCOc1ccc(C(=O)Nc2ccc(N3CCN(C(=O)C(C)C)CC3)cc2)cc1`, the inhibition is 11.1%.
The figure for `Cc1cc(Nc2ccccc2Cl)nc(-c2ccccc2O)n1` is 57.3%; for `Cc1cc(OC2CCCCC2)nc(-c2ccccc2O)n1` it is -9.08%; for `O=C(Cn1nc(Cl)nc1Cl)c1ccc2c(c1)OCCO2` it is 60.7%.
The figure for `O=C(Cn1ncc(Cl)c(Cl)c1=O)N1CCOCC1` is 2.21%; for `CCOC(=O)c1sc(=NC(=O)c2ccc(C)c(C)c2)n(C)c1C` it is 31.6%; for `O=C(N/N=C/c1c[nH]c2ccccc12)c1sc2ccccc2c1Cl` it is 1.35%.
For `O=C(N/N=C/c1cccnc1)c1sc2ccccc2c1Cl` the value was 66%; for `CC(=O)NCCc1nc2cc(NC(=O)c3ccccc3Cl)ccc2n1C`, -3.12%; for `Cc1cc(C(C)(C)C)oc1C(=O)OCC(=O)NC1CCCCC1`, 7.47%.
Consider `CS(=O)(=O)N1c2ccccc2[C@]2([C@@]34C[C@H]5C(=O)N[C@@H](Cc6ccccc6)C(=O)N5[C@@H]3N(S(C)(=O)=O)c3ccccc34)C[C@H]3C(=O)N[C@@H](Cc4ccccc4)C(=O)N3[C@H]12`, for which the inhibition was -2.63%.
Take `CN1C(=O)[C@@H]2C[C@@]3([C@@]45C[C@H]6C(=O)N(C)[C@@H](Cc7ccccc7)C(=O)N6[C@@H]4Nc4ccccc45)c4ccccc4N[C@H]3N2C(=O)[C@@H]1Cc1ccccc1`: the inhibition was 11.8%.
For `CCCCC1S/C(=N/N=C/c2ccco2)NC1=O` (stereo unspecified) the value was 4.46%; for `Cc1ccc(Cn2ccsc2=NC(=O)COC(=O)C(C)C)cc1`, -7.15%.
In the case of `CCC(=O)OCC(=O)N=c1sccn1Cc1ccc(C)cc1`, the inhibition is 6.77%.
For `CN(Cc1nc2ccccc2[nH]1)C(=O)C1CCC(=O)N(CCc2cccc(F)c2)C1` (stereo unspecified) the value was -0.88%.
For `COc1ccccc1CN1CC(C(=O)N(C)CCc2nc3ccc(F)cc3[nH]2)CCC1=O` (stereo unspecified) the value was 8.31%; for `Cc1cccc(NC(=S)NCC(C)CSc2ccc(Cl)cc2)c1` (stereo unspecified), 10.5%; for `COc1cccc(C2NC(=O)NC(C)=C2C(=O)OCC2CCCCC2)c1` (stereo unspecified), -17.1%.
For `O=C(CSc1cccc(C(F)(F)F)c1)Nc1ccc(Cl)cc1Cl` the value was -3.06%; for `COC(=O)[C@@H](NC(=O)N1CCN(c2cccc(C(F)(F)F)c2)CC1)C(C)C`, 5.31%; for `COC(=O)[C@H](CC(C)C)NC(=O)N1CCN(c2cccc(C(F)(F)F)c2)CC1`, 1.6%.
For `Clc1ccccc1-c1nnc2n1CCCCC2`, the inhibition was -3.29%.
For `Oc1ccccc1-c1nnc2n1CCCCC2` the value was -9.99%; for `CCOc1cc(N2CCOCC2)c(OCC)cc1NC(=O)CN1C(=O)NC(C)(C2CC2)C1=O` (stereo unspecified), 8.07%; for `Cc1ccc(C)c(Nc2ccc(C(=O)NCCc3ccccc3)cn2)c1`, 4.16%.
For `O=C(CCN=C1NS(=O)(=O)c2ccccc21)Nc1ccc(F)cc1Cl` the value was 7.31%; for `c1ccc2c(c1)CCN(c1nc3cc4c(cc3s1)OCO4)C2`, 38.1%.
The figure for `c1ccc(N2CCN(c3nc4cc5c(cc4s3)OCCO5)CC2)cc1` is 5.85%; for `COc1ccc(S(=O)(=O)N2CCN(CC(=O)N3CCc4ccccc4C3)CC2)cc1OC` it is -1.57%.
Take `CCCC(=O)NNC(=O)CC(=O)Nc1ccccc1C(=O)O`: the inhibition is 2.33%.
On to `O=C(NC(=S)Nc1cccc2ncccc12)c1ccccc1`, for which the inhibition was 0.24%.
In the case of `O=C(NC(=S)Nc1cccc2cnccc12)c1ccccc1`, the inhibition is 5.56%.
For `CNC(=O)Cc1nc2ccccc2n1CC(=O)Nc1cc(C)cc(C)c1` the value was -9.59%; for `COc1ccc(CN2[C@@H](CC(C)=O)c3cc(C(F)(F)F)ccc3S2(=O)=O)cc1`, -4.65%; for `Cc1nnnn1-c1ccc(CC(=O)O)cc1`, -0.97%.
For `Cc1ccc(CSc2nnc(CCNC(=O)OC(C)(C)C)o2)cc1` the value was 6.64%; for `CC(C)(C)OC(=O)NCCCCCc1nnc(SCc2ccccc2)o1`, 68.1%.
For `CCCCn1c(O)c(C(=O)/C=C/c2ccc3c(c2)OCO3)c(=O)[nH]c1=O` the value was 1%; for `O=C(/C=C/c1c[nH]c2ccccc12)c1c(O)n(CCc2ccccc2)c(=O)[nH]c1=O`, 35.3%.
As for `COCCNC(=O)c1ccc(NC(=O)C2(c3ccccc3)CCCC2)cc1`, the inhibition was 40.9%.
The figure for `CCn1c(CSCc2ccc(C)cc2)n[nH]c1=S` is 3.1%.
For `CC1(C)CCC[C@]2(C)[C@H]3Cc4cc(O)ccc4O[C@]3(C)CC[C@@H]12` the value was 6.49%; for `Cc1cc(/C=N/n2cnnc2)c(C)n1-c1ccc(OCc2ccc(F)cc2)cc1`, -2.12%; for `Cc1cc(/C=N/n2cnnc2)c(C)n1-c1ccc(Cl)cc1`, -4.08%.
For `O=C(CCCC(=O)OCC(=O)c1ccc(Cl)cc1)NC1CCCCC1` the value was 30.8%; for `COc1ccc(C2(C#N)CCC(=O)N2c2ccccc2)cc1` (stereo unspecified), 5.44%; for `COc1ccc(Nc2nc(-c3ccc(OC)cc3)c(CCC(=O)O)s2)cc1`, 26.3%.
Turning to `COC(=O)CCc1sc(Nc2ccccc2)nc1-c1ccc(OC)cc1`, the inhibition was 52.4%.
On to `O=C(CCCN1C(=O)c2ccccc2C1=O)N1CCN(c2ccccn2)CC1`, for which the inhibition is -8.5%.
For the compound `Cn1c(=O)c2c(nc(NCC3CCCO3)n2C)n(C)c1=O` (stereo unspecified), the inhibition is -5.47%.
The figure for `Cc1ccc(C(=O)c2coc3ccc(O)cc23)cc1` is 2.44%; for `C[C@@H](NC(=O)[C@@H]1Cc2ccccc2CN1)C(=O)Nc1ccc2c(c1)OCCO2` it is 8.26%.
Take `Cc1[nH]c2ccc(OC(F)(F)F)cc2c1CCNCc1cccc([N+](=O)[O-])c1`: the inhibition is 62.9%.
With `COc1ccc(CNCCc2c(C)[nH]c3ccc(OC(F)(F)F)cc23)c(OC)c1`, the inhibition is 35.2%.
The figure for `C(=NC12CN3CN(CN(C3)C1)C2)c1ccc2c(c1)OCO2` is -3.64%; for `COC(=O)C1=C(c2ccc(F)cc2OCc2ccccc2)C[C@@H]2CC[C@H]1N2C(=O)NCc1ccc(F)cc1` it is -5.1%.
The figure for `CC(Sc1nc(-c2ccccc2)nc2c1COC(C)(C)C2)C(=O)N1CCOCC1` (stereo unspecified) is -20.2%.
The figure for `O=c1c2cnn(-c3ccccc3)c2nc(-c2cccs2)n1-c1ccc(Br)cc1` is 1.78%; for `O=c1oc(-c2cccs2)nc2ccccc12` it is -3.68%.
For the compound `Cc1ccc(-n2c(C)cc(/C=N/NC(=O)c3ccc(CN4CCOCC4)cc3)c2C)cc1`, the inhibition is -0.81%.
For `COc1cc(NC(=O)Cn2cnc(S(=O)(=O)N3CCOCC3)c2)cc(OC)c1OC` the value was -1.58%.
The figure for `O=C1C(O)=C(O)C(=O)c2ccccc21` is -1.99%; for `O=C1c2ccccc2-c2cccnc21` it is -8.77%; for `CCC1CCCCN1C(=S)NCc1ccccc1` (stereo unspecified) it is -0.48%.
For `CN(C)CCOc1cc(Cl)cc(Cl)c1` the value was 10%; for `Cc1nc2c(C(=O)N3CCN(c4ccccn4)CC3)cnn2c(C)c1Cc1cccc(Cl)c1`, 48.5%; for `O=C(NCc1cccnc1)/C(=C/c1ccc(-c2cccc(C(F)(F)F)c2)o1)NC(=O)c1ccccc1`, 11.6%.
Take `Cc1ccc(C(=O)N/C(=C\c2ccco2)C(=O)NCc2cccnc2)cc1`: the inhibition is -2.29%.
For `CCOC(=O)N1CCN(C(=O)CSc2ccc(C(=O)OC)cc2[N+](=O)[O-])CC1` the value was -7.7%; for `Clc1ccccc1Cc1noc(CN2CCN(Cc3ccccn3)CC2)n1`, 2.36%; for `CC(C)(C)c1ccc(C(=O)NC2CCS(=O)(=O)C2)cc1` (stereo unspecified), 1.38%.
For `Cc1ccc(C(c2c(C)nn(-c3ccccc3)c2N)c2c(C)nn(-c3ccccc3)c2N)cc1` the value was 23.1%; for `Cc1nn(-c2ccccc2)c(N)c1C(c1ccccc1)c1c(C)nn(-c2ccccc2)c1N`, 5.62%.
The figure for `COc1ccc(OC)c(C(=O)COC(=O)CNC(=O)c2ccccc2)c1` is -2.57%; for `O=C(Nc1ccccc1)N1CCCN(c2c(Cl)cncc2Cl)CC1` it is 2.69%.
On to `O=C(CN1CCN(Cc2ccccc2)CC1)N/N=C/C=C/c1ccccc1[N+](=O)[O-]`, for which the inhibition is 12%.
Consider `O=C(CN1CCN(Cc2ccccc2Cl)CC1)N/N=C/C=C\c1ccccc1[N+](=O)[O-]`, for which the inhibition was 3.7%.
Take `CCSc1nnc(NC(=O)c2nc3nc(C)cc(C)n3n2)s1`: the inhibition is -7.36%.
Turning to `Cc1ccccc1OCC(=O)OCC(=O)Nc1ccc2c(c1)OCCO2`, the inhibition was -7.86%.
For `Cc1ccc2c(c1)c1ncnc(N3CCN(c4ccccc4)CC3)c1n2C`, the inhibition is 0.15%.
For `Cc1ccc2c(c1)c1ncnc(N3CCOCC3)c1n2C` the value was -0.66%; for `CC(=O)Nc1ccc(-c2csc(Nc3ncccn3)n2)cc1`, 10.8%.
The figure for `Cc1c(C(=O)N2CCN(c3ccccn3)CC2)cccc1[N+](=O)[O-]` is 3.8%.

Values taken from PubChem BioAssay AID449762 (Southern Research Specialized Biocontainment Screening …, 2010).
